Laboratory results as given in PubChem BioAssay (EPA / NIEHS).
Results filed as inconclusive are left out. Calls of active or inactive are those of the source. The calls were made as follows, unless noted: active = hit-call score of the fitted dose curve at least 0.9, where 1 is the maximum; inconclusive = response in the unintended direction; inactive = score below 0.9.

Experiments:
[1] = Tanguay_ZF_120hpf_SNOU_legacy: (Legacy) Oregon State University Tanguay Lab 120 Hour Post-fertilization zebrafish Assay for Snout Malformation (AID 2283637)
Summary of the method: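 Binary brightfield scoring of snout malformation at 120 hpf. Dechorionated 5D wild-type embryos, one per well, static exposure from 6 hpf at 28C, sealed and dark; final DMSO 0.64% (vol/vol), DMSO as baseline; 5uM trimethyltin chloride positive control.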

[2] = Tanguay_ZF_120hpf_JAW_legacy: (Legacy) Oregon State University Tanguay Lab 120 Hour Post-fertilization zebrafish Assay for Jaw Malformation (AID 2283638);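 as to AC50: active means more embryos with jaw malformation than DMSO controls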
Summary of the method: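 Steps: dechorionate 4 hpf embryos (pronase); plate 1/well at 6 hpf; add test chemical, 0.64% DMSO final; seal, cover, hold at 28C statically to 120 hpf; score jaw defect presence/absence microscopically. Dead embryos not scored.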

[3] = Tanguay_ZF_120hpf_OTIC_legacy: (Legacy) Oregon State University Tanguay Lab 120 Hour Post-fertilization zebrafish Assay for Otic Vesicle Malformation (AID 2283639)
Summary of the method: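 Wild-type zebrafish larvae, whole-embryo exposure from early stage to 120 hpf at 28C. Binary brightfield scoring of otic vesicle morphology, fitted in the positive direction against the DMSO baseline.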

[4] = Tanguay_ZF_120hpf_PE_legacy: (Legacy) Oregon State University Tanguay Lab 120 Hour Post-fertilization zebrafish Assay for Pericardial Edema (AID 2283640);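 as to AC50: potency for increased incidence of pericardial edema versus DMSO baseline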
Summary of the method: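 Embryos from wild-type 5D adults were staged, then dosed in 0.64% DMSO. They were kept sealed in the dark at 28C until 120 hpf. Pericardial edema was then recorded as present or absent.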

[5] = Tanguay_ZF_120hpf_BRAI_legacy: (Legacy) Oregon State University Tanguay Lab 120 Hour Post-fertilization zebrafish Assay for Brain Malformation (AID 2283641)
Summary of the method: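 Wild-type 5D larvae, static waterborne exposure to 120 hpf, 28C, 0.64% v/v DMSO. Brightfield scoring of brain defects, binary; dead embryos excluded. Positive ctrl 5uM trimethyltin chloride.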

[6] = Tanguay_ZF_120hpf_SOMI_legacy: (Legacy) Oregon State University Tanguay Lab 120 Hour Post-fertilization zebrafish Assay for Somite Malformation (AID 2283647)
Summary of the method: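 Read-out: presence or absence of somite malformation in 120 hpf larvae, gain-of-signal relative to DMSO baseline. Embryos lacked chorion (pronase, 4 hpf) and were exposed statically from 6 hpf at 28C; dead larvae not scored.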

[7] = Tanguay_ZF_120hpf_PFIN_legacy: (Legacy) Oregon State University Tanguay Lab 120 Hour Post-fertilization zebrafish Assay for Pectoral Fin Malformation (AID 2283648);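 also: each larva judged yes or no for fin defect by brightfield with dead larvae skipped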
Summary of the method: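 Binary pectoral fin malformation call at 120 hpf by brightfield microscopy; 5D wild-type zebrafish, chorion removed at 4 hpf, one embryo per well from 6 hpf, static exposure at 28C; DMSO (0.64% final) as baseline.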

[8] = Tanguay_ZF_120hpf_CFIN_legacy: (Legacy) Oregon State University Tanguay Lab 120 Hour Post-fertilization zebrafish Assay for Caudal Fin Malformation (AID 2283649)
Summary of the method: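 Binary presence or absence of caudal fin malformation at 120 hpf, read by brightfield microscopy, with DMSO as baseline. Larvae came from 5D wild-type embryos exposed statically from 6 hpf at 28C after pronase dechorionation.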

[9] = Tanguay_ZF_120hpf_CIRC_legacy: (Legacy) Oregon State University Tanguay Lab 120 Hour Post-fertilization zebrafish Assay for Circulatory Malformation (AID 2283651)
Summary of the method: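 Binary circulatory-malformation call at 120 hpf via brightfield imaging, relative to DMSO controls. Embryos (5D strain, chorion removed) received static, light-shielded exposure at 28C.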

[10] = Tanguay_ZF_120hpf_SWIM_legacy: (Legacy) Oregon State University Tanguay Lab 120 Hour Post-fertilization zebrafish Assay for Swim Bladder Malformation (AID 2283654);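 also: swim bladder malformation in each larva scored yes or no under brightfield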
Summary of the method: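 Tropical 5D embryos dechorionated at 4 hpf; 1 embryo/well from 6 hpf; static, sealed, dark exposure at 28C until 120 hpf; final DMSO 0.64%; 5uM trimethyltin chloride positive control; swim bladder defect recorded yes/no; dead embryos not scored.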

[11] = Tanguay_ZF_120hpf_TRUN_legacy: (Legacy) Oregon State University Tanguay Lab 120 Hour Post-fertilization zebrafish Assay for Truncated Body (AID 2283655)
Summary of the method: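 Truncated body is recorded as a binary endpoint at 120 hpf by brightfield imaging of wild-type 5D larvae. Exposure runs statically from 6 hpf at 28C with 0.64% DMSO; embryos dying earlier are not scored.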

[12] = Tanguay_ZF_120hpf_NC_legacy: (Legacy) Oregon State University Tanguay Lab 120 Hour Post-fertilization zebrafish Assay for Notochord and Tail Malformation (AID 2283656)
Summary of the method: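 Binary notochord-distortion calls, made by brightfield inspection, form the read-out; activity is fitted in the positive direction against DMSO. Exposure ran statically from 6 to 120 hpf at 28C with 0.64% DMSO.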

[13] = Tanguay_ZF_120hpf_TR_legacy: (Legacy) Oregon State University Tanguay Lab 120 Hour Post-fertilization zebrafish Assay for Touch Response (AID 2283667)
Summary of the method: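 Binary touch-response call at 120 hpf, analysed as gain of signal versus DMSO baseline. Wild-type 5D larvae, static exposure at 28C, 0.64% DMSO final; 5uM trimethyltin chloride as positive control.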

[14] = Tanguay_ZF_120hpf_PIG_legacy: (Legacy) Oregon State University Tanguay Lab 120 Hour Post-fertilization zebrafish Assay for Pigmentation Malformation (AID 2283650);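 also: dechorionated Tropical 5D zebrafish embryos exposed singly from 6 to 120 hpf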
Summary of the method: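 Brightfield scoring of pigmentation malformation at 120 hpf, recorded as binary present/absent per larva. Exposure: dechorionated 5D wild-type embryos, one per well, static from 6 hpf at 28C, final DMSO 0.64% (vol/vol). Dead embryos not scored.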

[15] = system: Thyroperoxidase (TPO), gene 54314; experiment: CCTE_Simmons_AUR_rTPO: CCTE's Amplex UltraRed Assay for Thyroperoxidase (TPO) Inhibition, Simmons Lab (AID 2283662);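 as to AC50: potency for loss of signal meaning inhibition of peroxidase activity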
Summary of the method: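 Rat thyroid microsomal TPO + 25 uM AUR in 200 mM K phosphate; cpd 5 nM–87.5 uM [final], 8 conc, 0.5% DMSO; 300 uM H2O2 starts rxn; 37C dark 30 min; endpoint FI 544/590 nm; n=3.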

[16] = CCTE_Simmons_CellTiterGLO_HEK293T: Viability Assessment in CCTE's Assays for Thyroperoxidase (TPO) Inhibition, Simmons Lab (AID 2283665);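 as to AC50: cells exposed to compound for 24 h before readout; actives reduce ATP signal below DMSO vehicle meaning cytotoxicity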
Summary of the method: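 ATP depletion measured in HEK293T cells after 24 h dosing (8 concentrations, 5 nM–87.5 uM final; DMSO 0.5%) using CellTiter-Glo luminescence; curves fit for loss of signal against DMSO baseline.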

[17] = read-out: kallikrein-3 (KLK3), KLK3 (gene 354); experiment: LTEA_HepaRG_KLK3: Life Technologies and Expression Analysis (LTEA) Assay for kallikrein-3 (KLK3) using HepaRG (AID 2283652; active = hit-call score of the fitted dose curve at least 0.9, where 1 is the maximum; inactive = score below 0.9); conditions: mRNA level, 48 h; actives raise or lower the signal
Summary of the method: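 KLK3 transcript levels were measured by TaqMan qRT-PCR with normalisation to three housekeeping genes. HepaRG cultures received chemicals for 48 h at up to 100 uM (half-log, 8 points, 0.5% DMSO vehicle), fitted in both directions against DMSO.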

[18] = read-out: solute carrier (SLC22A6), SLC22A6 (gene 9356); experiment: LTEA_HepaRG_SLC22A6: Life Technologies and Expression Analysis (LTEA) Assay for solute carrier (SLC22A6) using HepaRG (AID 2283653; active = hit-call score of the fitted dose curve at least 0.9, where 1 is the maximum; inactive = score below 0.9); conditions: mRNA level, 48 h; actives raise or lower the signal
Summary of the method: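 Read-out is SLC22A6 transcript level by qRT-PCR, normalised to three housekeeping genes and fitted for gain or loss relative to 0.5% DMSO vehicle. Human HepaRG cells received chemicals at up to 100 uM for 48 h.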

[19] = read-out: solute carrier (SLC10A1), SLC10A1 (gene 6554); experiment: LTEA_HepaRG_SLC10A1: Life Technologies and Expression Analysis (LTEA) Assay for solute carrier (SLC10A1) using HepaRG (AID 2283657; active = hit-call score of the fitted dose curve at least 0.9, where 1 is the maximum; inactive = score below 0.9); conditions: mRNA level, 48 h; actives raise or lower the signal
Summary of the method: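 HepaRG, 48 h exposure, 8-pt half-log curve from 100 uM in 0.5% DMSO, duplicates. Read-out: TaqMan qRT-PCR of SLC10A1 mRNA, normalized to three housekeeping genes. Gain/loss fit vs DMSO baseline.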

[20] = read-out: matrix metalloproteinase-1 (MMP1), MMP1 (gene 4312); experiment: LTEA_HepaRG_MMP1: Life Technologies and Expression Analysis (LTEA) Assay for matrix metalloproteinase-1 (MMP1) using HepaRG (AID 2283658; active = hit-call score of the fitted dose curve at least 0.9, where 1 is the maximum; inactive = score below 0.9); conditions: mRNA level, 48 h; actives raise or lower the signal
Summary of the method: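 HepaRG, ~100,000 cells/well, 48 h pre-culture; serum-free induction medium; test chemical 8 conc (max 100 uM, half-log), duplicate, 48 h; 0.5% DMSO; qRT-PCR MMP1, housekeeping-normalized; gain/loss fit vs DMSO.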

Measured: AC50

CCCCCCCCCCCCc1ccccc1
not listed: [14] | [15] | [16] | [17] | [18] | [19] | [20]
inactive: all other assays above

C1=CCCC=CCCC=CCC1
not listed: [10] | [15] | [16] | [17] | [18] | [19] | [20]
inactive: all other assays above

O=C1CCCCCN1
not listed: [7] | [10] | [15] | [16] | [17] | [18] | [19] | [20]
inactive: all other assays above

CC(=O)OCCC(C)C
inactive: [1] | [2] | [3] | [4] | [5] | [8] | [10] | [11] | [12] | [13]

O=C1OC(=O)C2C3C=CC(C3)C12 (stereo not drawn)
not listed: [10] | [14] | [15] | [16] | [17] | [18] | [19] | [20]
inactive: all other assays above

CCOC(=O)COc1ccc2c(c1)CC(NCC(O)c1cccc(Cl)c1)CC2 (stereo not drawn)
not listed: [9] | [12] | [15] | [16] | [17] | [18] | [19] | [20]
inactive: all other assays above

CCN(C(=O)c1cc(C)cc(OC[C@H](C)Nc2ccncc2)c1)C(C)C
not listed: [10] | [15] | [16] | [17] | [18] | [19] | [20]
inactive: all other assays above

COC(=O)c1c(Cl)c(Cl)c(C(=O)OC)c(Cl)c1Cl
inactive: [1] | [2] | [3] | [4] | [5] | [6] | [8] | [9] | [10] | [11] | [12]

Nc1ccc(Nc2ccccc2)cc1
inactive: [3] | [12]
active: [1] 34.9 µM | [2] 27.2 µM | [4] 40 µM | [5] 45.1 µM | [6] 40.1 µM | [7] 41.2 µM | [8] 47 µM | [14] 48.7 µM | [11] 40.8 µM | [15] 3.09 µM | [16] 38.4 µM

COCCOc1cc2cc(C(=O)NC3CCN(C(C)C)CC3)n(CC(=O)Nc3ccc(Cl)cn3)c2cn1
not listed: [10] | [12] | [15] | [16] | [17] | [18] | [19] | [20]
inactive: all other assays above

COc1ccc(/C=C/S(=O)(=O)NC(=O)c2ccc(C)cc2Cl)cc1
not listed: [14] | [15] | [16] | [17] | [18] | [19] | [20]
inactive: all other assays above

CCOc1cccc(-n2cc(C(=O)N3CCN(c4cc(C(=O)O)c5ccccc5c4)CC3)nc2-c2ccc(C)cc2)c1
active: [15] 43.8 µM | [16] 22.6 µM
not listed: [9] | [17] | [18] | [19] | [20]
inactive: all other assays above

CCOC(=O)CC(CC(=O)OCC)(OC(C)=O)C(=O)OCC
inactive: [1] | [2] | [3] | [4] | [5] | [6] | [7] | [8] | [14] | [9] | [13]

C=CC(=C)CCC=C(C)C
not listed: [7]
inactive: all other assays above

COc1cccc(-c2ccc(/C=C\CN3CCCCCC3)cc2Cl)c1
not listed: [8] | [9] | [15] | [16] | [17] | [18] | [19] | [20]
inactive: all other assays above

NC(=O)NO
active: [15] 43.8 µM
not listed: [6] | [17] | [18] | [19] | [20]
inactive: all other assays above

Cc1ccc(N)cc1O
active: [15] 1.18 µM
not listed: [10] | [11] | [17] | [18] | [19] | [20]
inactive: all other assays above

O=C(O)c1cccc(Oc2ccccc2)c1
not listed: [6] | [10] | [12] | [13] | [15] | [16] | [17]
inactive: all other assays above
